# D1 agonist – Allosteric Agonists of the Human D1 Dopamine Receptor: qHTS; D(1A) dopamine receptor (Homo sapiens), P21728; HEK293 T-REx D1 cells, calcium flux, agonist mode; activation, % at 2 µM; 1% of 360,000 active; in the data active means activation above about 30%; further: 0% is about no effect
# Target sequence (P21728 whole entry, looked up): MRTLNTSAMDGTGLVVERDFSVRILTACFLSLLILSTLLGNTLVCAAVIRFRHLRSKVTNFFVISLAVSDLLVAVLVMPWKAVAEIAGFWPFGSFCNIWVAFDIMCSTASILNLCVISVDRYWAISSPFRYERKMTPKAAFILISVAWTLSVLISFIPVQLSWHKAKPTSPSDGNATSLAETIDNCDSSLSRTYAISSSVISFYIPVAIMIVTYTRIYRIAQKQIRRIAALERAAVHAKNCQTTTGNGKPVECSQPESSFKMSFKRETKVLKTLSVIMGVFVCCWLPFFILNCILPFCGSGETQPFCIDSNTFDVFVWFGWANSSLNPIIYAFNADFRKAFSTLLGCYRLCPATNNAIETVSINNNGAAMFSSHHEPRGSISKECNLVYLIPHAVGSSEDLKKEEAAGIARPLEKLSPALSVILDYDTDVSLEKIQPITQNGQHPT
#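 Inducible HEK293 T-REx D1 cells, force-coupled to calcium signalling, were plated at 4000 cells/well with tetracycline and held overnight at 30 C. After no-wash calcium dye loading, compound-evoked calcium rise over 180 s flagged agonists.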
# D1 PAM – Potentiators of Human D1 Dopamine Receptor: qHTS; potentiation, % at 10 µM; HEK293 TREx D1 cells, calcium flux, dopamine EC20 potentiation; D(1A) dopamine receptor (Homo sapiens), P21728; 0.036% of 360,000 active; AID 504651, 2011; in the data active means potentiation above about 30%; further: 0% is about no effect
# DRD3 antagonist – qHTS of D3 Dopamine Receptor Antagonist: qHTS; AID 652054, 2013; D(3) dopamine receptor (Homo sapiens), P35462; 2.5% of 360,000 active; max response, negative = inhibition, %; D3R cells, DiscoveRx beta-arrestin luminescence, antagonist mode; hits give low values; in the data active means max response below about -50%; inconclusive means no clear call, values can overlap the other calls; further: on the % scale 0 is the no-effect control and ±100 the full control effect
#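 Cells plated overnight at 1500 cells/well, then exposed to library compounds with dopamine controls for 90 minutes at 37 degrees C. DiscoveRx reagent added for 30–60 minutes at room temperature; luminescence read, quantitative HTS format.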
# D3 ag – qHTS of D3 Dopamine Receptor Agonist: qHTS | D(3) dopamine receptor (Homo sapiens), P35462 | D3R DiscoveRx beta-arrestin cells, luminescence, 90 min | max activation, % | 0.58% of 410,000 active | AID 652048, 2013; in the data active means max activation above about 30%; further: 0% is about no effect
#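 Agonist-mode cell screen: cells plated at 1500/well and incubated overnight at 37 °C, then exposed to library compounds for 90 min at 37 °C. Detection reagent was added for 30–60 min at room temperature, and luminescence was read.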
# D1 antag – Antagonist of Human D 1 Dopamine Receptor: qHTS; HEK293 TREx D1 cells, calcium flux, dopamine EC80; hits give low values; activity change, negative = inhibition, % at 10 µM; 3.2% of 360,000 active; AID 504652, 2011; in the data active means activity change below about -30%; further: on the % scale 0 is the no-effect control and ±100 the full control effect
#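 Calcium flux readout: force-coupled, inducible Hek293 Trex D1 line, cells induced overnight at 30 C with tetracycline, dye-loaded 30–90 min at RT. Antagonism scored against EC80 dopamine challenge given 180 s after compound.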
# * = called active by the depositor; ? = inconclusive; . = no result given. This is a sample that favours compounds with a hit; in the whole collection about 6% have one here.
SMILES,D1 agonist,D1 PAM,DRD3 antagonist,D3 ag,D1 antag
CC(=O)Nc1cccc(C(=O)OCC(=O)NC2CCCCCCC2)c1,6,-5,-10,-11,-39*
CC(=O)NCC(=O)NNC1CC(=O)N(c2cccc(Cl)c2)C1=O (stereo not given),1,31*,13,-13,7
CC1(C)S[C@@H]2[C@H](NC(=O)[C@H](N)c3ccccc3)C(=O)N2[C@H]1C(=O)OCOC(=O)[C@@H]1N2C(=O)C[C@H]2S(=O)(=O)C1(C)C,.,.,.,-4,.
CCOc1ccccc1-c1nnc(SCc2ccc(Cl)cc2)o1,61*,4,.,5,-29
COCCNC(=O)C(C(=O)c1ccc(F)cc1)n1cc(C)ccc1=O (stereo not given),1,0,6,1,-3
O=C(Nc1nc(-c2ccc(S(=O)(=O)N3CCOCC3)cc2)cs1)c1ccccc1,9,-2,11,9,-12
CC(C)(C)c1ccc(OCCCNCc2ccccc2)cc1,61*,5,?,-25,26
Cc1cc(OC(=O)c2cc(-c3ccc4c(c3)OCCO4)on2)ccc1Cl,11,-2,.,-10,-36*
CCOC(=O)Cn1cc(Cn2c3ccccc3c(=O)n2C(C)C)nn1,.,.,?,-3,.
CCOC(=O)c1c(NC(=O)CN2C(=O)NC(C)(c3ccc(OC(F)F)cc3)C2=O)sc(C)c1C (stereo not given),31*,-1,0,3,21
CCOC(=O)c1c(C)[nH]c(C)c1S(=O)(=O)N1CCCC(C(=O)NCc2ccc(Cl)cc2)C1 (stereo not given),4,2,.,4,-31*
CCOc1ccc(C(=O)NCC(c2cccs2)N(C)C)cc1OCC (stereo not given),-1,-7,-59*,-7,12
O=C(NC1CC(=O)N(c2ccc(F)cc2)C1)C1CCCC1 (stereo not given),3,-1,.,-5,.
Cc1occc1C(=O)N/N=C/C=C/c1ccccc1,-1,9,-22,-1,-11
Cc1ccc(S(=O)(=O)N2CCC(NC(=O)c3cccnc3)CC2)cc1Cl,0,-8,0,0,-12
CN(C)c1ccc(CNc2nc(-c3ccco3)nn2S(=O)(=O)c2ccc(Cl)cc2)cc1,2,0,.,-5,5
CC1CCN(S(=O)(=O)N2CCC(C(=O)NCc3ccc4c(c3)OCO4)CC2)CC1,1,-7,4,3,-5
Cc1ccc(C)c(N2CCN(C(=O)C3CCN(Cc4nc(-c5cccc(Cl)c5)oc4C)CC3)CC2)c1,7,-3,.,-7,0
O=C(CSc1nc2ccccc2c(=O)n1CC1CCCO1)NCC1CCCO1 (stereo not given),1,-1,-15,5,5
CCC(C(=O)Nc1ccc(C(=O)Nc2ccccc2C(=O)O)cc1)c1ccccc1 (stereo not given),2,-5,35,17,-65*
COc1cccc(NC(=O)N2CCCc3ccccc32)c1,1,-1,2,-7,-16
COc1ccc(Nc2nc(OC)nc(OC)n2)cc1,0,-1,6,0,5
Cc1nnc(NC(=O)c2sc3ccccc3c2Cl)s1,3,-2,-73*,-10,-7
O=C(OCC(=O)N1CCCc2ccccc21)c1cnc(Cl)c(Cl)c1,41*,0,-28,1,4
CCCCCCCCCCCCCCCC[N+](C)(C)CC,41*,-7,10,-16,-25
SMILES,D1 agonist,D1 PAM,DRD3 antagonist,D3 ag,D1 antag
CCOC(=O)CSc1nc2c(sc3ccccc32)c(=O)n1Cc1ccc(OC)cc1,6,0,.,-4,-9
C=CCc1ccc(OCCCN2CCCC(C)C2)c(OC)c1 (stereo not given),6,-4,-79*,-9,13
CC1=C(C(=O)Nc2ccccc2)C(c2ccc(C)o2)n2ncnc2N1 (stereo not given),2,-12,-1,-6,-60*
Clc1cccc(CNCCCSc2ncccn2)c1,3,-3,-52*,-24,21
CCN1CCN(c2c(S(=O)(=O)c3ccc(Cl)cc3)cnc3ccccc23)CC1,1,-1,.,-16,6
CS(=O)(=O)N(CC(=O)NCCSCc1ccco1)c1ccc(Cl)cc1,3,2,-4,2,-3
CSc1ccc(CN2CCC2(C)C(=O)NC2CCc3ccccc32)cc1 (stereo not given),.,.,-70*,5,.
CC1(c2ccc(Cl)cc2)CC(C)(C)N(C(=O)c2cccc(F)c2)c2ccccc21 (stereo not given),0,-1,.,-7,15
CCOc1ccc(/C=N/N(C)c2ccccc2)cc1OC,4,-1,-54*,1,-1
CCOC(=O)c1[nH]c2ccc(C)cc2c1NC(=O)CN1CCCCC1,-1,0,-10,-24,-10
CCC(Oc1ccccc1F)C(=O)N1CCC(c2nc3ccccc3s2)CC1 (stereo not given),36*,-2,.,10,-18
CC(=O)Nc1ccc(S(=O)(=O)N2CCN=C2SCc2ccc([N+](=O)[O-])cc2)cc1,18,-9,-18,-31,-65*
CN(C)c1ccc(/C=C2\C(=N)N3N=C(CC(=O)N4CCCC4)SC3=NC2=O)cc1Br,2,4,0,-2,-28
COC(Cc1ccccc1N1CCCC1=O)OC,-1,-7,23,7,0
COc1ccc(CN2CCCC(C(=O)c3ccc4c(c3)OCO4)C2)c(F)c1 (stereo not given),10,-15,-59*,-4,-23
Cc1ccc(C(C)C)cc1OCC(=O)NC1CCCCCCC1,2,5,-15,-5,22
C[C@@H]1NC(=O)[C@@H](N)CNC(=O)[C@H](C2CCNC(N)=N2)NC(=O)/C(=C/NC(N)=O)NC(=O)[C@H](CNC(=O)C[C@@H](N)CCCN)NC1=O (stereo not given in full),.,.,.,-12,.
COCCN(C(=O)c1cc(OC)c(OC)c(OC)c1)c1c(N)n(Cc2ccccc2)c(=O)[nH]c1=O,1,9,-19,2,0
C=CCn1cnc2c(c1=O)c1nc3ccccc3nc1n2/N=C/c1cc(OC)c(OC)c(OC)c1,1,-2,-21,-4,-5
CC1CCCN(CC(=O)Nc2cccc([N+](=O)[O-])c2)C1 (stereo not given),1,-6,0,-29,10
O=C(C=P(c1ccccc1)(c1ccccc1)c1ccccc1)c1ccccc1-c1ccccc1C(=O)C=P(c1ccccc1)(c1ccccc1)c1ccccc1,.,.,-89*,-3,.
Cc1ccc(CNC(=O)c2ccc(N3CCC4(CC3)CC(c3ccccc3)=NO4)c(N)c2)cc1,3,-6,36,34*,-12
Cc1ccc(S(=O)(=O)c2nc(-c3cccc(Br)c3)oc2N2CCCCCC2)cc1,0,-1,.,-10,16
CCOc1ccc(NC(=O)CSc2nnc(Cn3cnc([N+](=O)[O-])n3)n2CC)cc1,2,-14,8,-4,-38*
CNC(=O)CCc1nc(-c2ccc(C(C)(C)C)cc2)no1,5,-5,14,6,-20
CCc1ccc(C(=O)COC(=O)C(Cc2c[nH]c3ccccc23)NC(=O)c2ccc(CC)cc2)cc1 (stereo not given),4,-4,.,4,-9
C/C(=N/NC(=O)CN(c1ccccc1)S(=O)(=O)c1ccccc1)c1ccccc1O,4,3,-52*,-21,-4
